PubChem BioAssay AID1851 (National Center for Advancing Translational Sciences (NCATS), 2009)
Screen size: about 16,000 compounds; about 4,000 (25%) were called active. Inconclusive results (about 26%) are left out. Calls follow the shape of the dose curve; as a rule, active = well fitted curve in the direction sought with a large enough effect; inconclusive = small, poorly fitted or top-dose-only effect, or effect the other way; inactive = no such curve, though single readings can be large or run the other way. Not all results are given here.

Target: Cytochrome P450 2C9 (Homo sapiens) (UniProt P11712)
Sequence (P11712 whole entry, looked up): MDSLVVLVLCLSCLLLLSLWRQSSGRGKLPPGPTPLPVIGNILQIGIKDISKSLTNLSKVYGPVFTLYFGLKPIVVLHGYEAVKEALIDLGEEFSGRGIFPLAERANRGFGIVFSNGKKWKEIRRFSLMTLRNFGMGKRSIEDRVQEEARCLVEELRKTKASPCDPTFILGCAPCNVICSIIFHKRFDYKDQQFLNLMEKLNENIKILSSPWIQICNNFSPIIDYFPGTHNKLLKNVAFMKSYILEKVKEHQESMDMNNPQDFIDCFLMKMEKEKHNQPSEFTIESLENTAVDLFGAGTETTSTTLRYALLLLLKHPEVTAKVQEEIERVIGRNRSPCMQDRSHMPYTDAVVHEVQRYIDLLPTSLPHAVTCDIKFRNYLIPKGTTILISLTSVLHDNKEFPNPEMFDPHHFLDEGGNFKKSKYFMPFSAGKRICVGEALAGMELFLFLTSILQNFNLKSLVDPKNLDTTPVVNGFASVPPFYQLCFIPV
Experiment: Cytochrome panel assay with activity outcomes
Conditions: recombinant CYP, pro-luciferin dealkylation, luminescence, p450-cyp2c9; series mostly up to 57.1 µM
% is scaled to controls: 0 for no effect and ±100 for the full control effect.

Row | Structure (SMILES) | activity, negative = inhibition | AC50
1 | CNC(=O)Oc1ccc2c(c1)[C@@]1(C)CCN(C)[C@@H]1N2C | inactive | –
2 | CN1CCC(c2c[nH]c3ccc(O)cc23)CC1 | inactive | –
3 | CCOC(=O)Cn1cc(C(=O)c2ccccc2F)c2ccccc21 | – | 7.08 µM (active)
4 | CCCN(CCC)[C@@H]1CCc2c(OC)cccc2[C@@H]1C | inactive | –
5 | CCN1C[C@]2(COC)CC[C@H](O)[C@@]34[C@@H]5C[C@H]6[C@@H](OC)[C@H]5[C@](O)(C[C@@H]6OC)[C@@](O)([C@@H](OC)[C@H]23)[C@@H]14 | inactive | –
6 | O=C1CS[C@@H](c2ccccc2Cl)c2cc(Cl)ccc2N1 | – | 15.8 µM (active)
7 | CN1CC[C@@]2(CCCN(C(=O)Oc3ccccc3)C2)C1 | inactive | –
8 | CCN(CCCl)Cc1ccccc1Br | inactive | –
9 | [N-]=[N+]=CC(=O)CC[C@H](N)C(=O)O | 26.7% [at 11.4 µM] (inactive) | –
10 | C[C@@]12CC[C@H](O)C[C@@H]1CC[C@H]1[C@H]2CC[C@@]2(C)[C@@H](C3=CC(=O)OC3)CC[C@]12O | inactive | –
11 | CC1=C(CC[C@H](C)CO)O[C@@H]2C[C@@H]3[C@H]4CC[C@H]5C[C@@H](O)CC[C@]5(C)[C@@H]4CC(=O)[C@@]3(C)[C@@H]12 | -6.29% [at 11.4 µM] (inactive) | –
12 | C[C@]12CC[C@H](O)C[C@@H]1CC[C@H]1[C@H]2CC[C@]2(C)C(=O)CC[C@@H]12 | inactive | –
13 | Cc1ccc(N2C(=O)/C(=C/c3ccc(CN(CCC#N)S(C)(=O)=O)o3)C(=O)NC2=S)cc1C | – | 12.6 µM (active)
14 | O=C(c1ccccc1F)c1cn(CC(=O)N2CCOCC2)c2ccccc12 | – | 11.2 µM (active)
15 | c1ccc(N2CC3(CCNCC3)C2)cc1 | inactive | –
16 | C=CCN1CCC2(C)c3cc(O)ccc3C[C@H]1[C@H]2C | inactive | –
17 | NC(=NCc1ccc(Cl)cc1)SCCCc1cnc[nH]1 | – | 12.6 µM (active)
18 | O=c1[nH]c2ccccc2n1C1CCN(CCCC(c2ccc(F)cc2)c2ccc(F)cc2)CC1 | inactive | –
19 | COc1ccc2c(c1O)-c1cccc3c1[C@H](C2)N(C)CC3 | inactive | –

Row | Structure (SMILES) | activity, negative = inhibition | AC50
20 | Clc1cccc(N2CCNCC2)c1 | inactive | –
21 | N=C(N)n1cc(/C=N\N=C(N)N)cn1 | 5.35% [at 11.4 µM] (inactive) | –
22 | C=C[C@@H]1CN2CC[C@H]1C[C@H]2[C@H](O)c1ccnc2ccccc12 | -2.06% [at 11.4 µM] (inactive) | –
23 | O=C(O)CP(=O)(O)c1ccc(Cl)cc1 | inactive | –
24 | CN1CC[C@@]23c4ccccc4N[C@H]1[C@]21CCN(C)[C@@H]3Nc2ccccc21 | inactive | –
25 | CC(C)COc1ccc(C2(C#N)CC[N+](C)(C)CC2)cc1 | inactive | –
26 | O=C1CC[C@@]2(O)[C@H]3Cc4ccc(O)c5c4[C@@]2(CCN3CC2CC2)[C@@H]1O5 | inactive | –
27 | CCCc1nc2ccccc2c(=O)n1-c1ccc(OC)cc1 | – | 25.1 µM (active)
28 | C=C[C@]12CN(C)[C@H]3C1[C@@]1(C(=O)Nc4ccccc41)[C@H]1C[C@H]2[C@H]3CO1 | inactive | –
29 | N#CC(C#N)=Cc1ccc(O)c(O)c1 | – | 7.94 µM (active)
30 | O=C1/C(=C\c2ccccc2)C[C@@]2(O)[C@H]3Cc4ccc(O)c5c4[C@@]2(CCN3CC2CC2)[C@@H]1O5 | inactive | –
31 | CN[C@H](Cc1ccccc1)c1cccc(OC)c1O | 9.59% [at 11.4 µM] (inactive) | –
32 | O=[N+]([O-])c1ccc(S(=O)(=O)Cc2ccccc2)c([N+](=O)[O-])c1 | – | 3.16 µM (active)
33 | O=C(c1cc(-c2ccccc2)nc2ccccc12)N1CCC2(CC1)OCCO2 | – | 28.2 µM (active)
34 | CC1(C)N=C(N)N=C(N)N1c1cccc(C(=O)Nc2ccc(S(=O)(=O)F)cc2)c1 | 14.9% [at 11.4 µM] (inactive) | –
35 | CC[C@@]1(O)C(=O)OCc2c1cc1n(c2=O)Cc2cc3ccccc3nc2-1 | inactive | –
36 | COc1cc2cc(c1Cl)N(C)C(=O)C[C@H](OC(=O)C(C)C)[C@]1(C)O[C@@H]1[C@@H](C)[C@H]1C[C@](O)(NC(=O)O1)[C@@H](OC)/C=C\C=C(\C)C2 | 8.76% [at 11.4 µM] (inactive) | –
37 | O=[As](O)(O)c1ccc(NCc2ccccc2)cc1 | -7.26% [at 11.4 µM] (inactive) | –
38 | NCCc1ccc(O)cc1 | inactive | –

Row | Structure (SMILES) | activity, negative = inhibition | AC50
39 | O=C(CCCN1CCC2(CC1)C(=O)NCN2c1ccccc1)c1ccc(F)cc1 | inactive | –
40 | CO[C@H]1C=C2CCN(C)[C@@H]2[C@@H]2c3cc4c(cc3C(=O)O[C@H]21)OCO4 | inactive | –
41 | CC[C@H](C(=O)[C@H](C)[C@H](O)[C@H](C)CCc1ccc(C)c(O)c1C(=O)O)[C@H]1O[C@](CC)([C@@H]2CC[C@@](O)(CC)[C@H](C)O2)C[C@H]1C | inactive | –
42 | Ic1ccccc1CN[C@@H]1C2CCN(CC2)[C@H]1C(c1ccccc1)c1ccccc1 | inactive | –
43 | O=c1c2ccccc2c2ccccc2c(=O)n1-c1cc2c3ccccc3ccc2c2ccccc12 | – | 0.316 µM (active)
44 | COc1ccc2[nH]c3c(c2c1)CCN=C3C | -24.9% [at 25.6 µM] (inactive) | –
45 | O=C(Oc1ccccc1)N1CCC2(CCN(Cc3ccccc3)CC2)CC1 | inactive | –
46 | c1ccc2c(N3CCNCC3)cccc2c1 | inactive | –
47 | CNCCc1c[nH]c2ccc(O)cc12 | inactive | –
48 | CN1CCc2cc3c(cc2[C@@H]1[C@@H]1OC(=O)c2c1ccc1c2OCO1)OCO3 | inactive | –
49 | CN(C(=O)Cc1ccc(Cl)c(Cl)c1)[C@@H](CN1CCCC1)c1cccc(OCC(=O)O)c1 | inactive | –
50 | CC[C@]1(C2=NCCN2)Cc2ccccc2O1 | inactive | –
51 | C#C[C@@]1(O)CC[C@@H]2[C@@H]3CCC4=CC(=O)CC[C@@]4(C)[C@H]3CC[C@]21C | 6.31% [at 25.6 µM] (inactive) | –
52 | CCCN1CCC[C@@H]2Cc3[nH]ncc3C[C@H]21 | inactive | –
53 | COCCCN1CCN(c2nnc3n2-c2sc(Br)cc2C(c2ccccc2Cl)=NC3)CC1 | – | 12.6 µM (active)
54 | NC(N)=NN=Cc1c(Cl)cccc1Cl | inactive | –
55 | C(=C/c1ccccc1)/CN1CCN(CCOC(c2ccccc2)c2ccccc2)CC1 | – | 5.01 µM (active)
56 | O=C1C=C2C=C[C@H]3C[C@@]2(O1)[C@H]1CCCCN31 | inactive | –
57 | Nc1ncnc2c1ncn2[C@@H]1O[C@@H](COP(=O)(O)CP(=O)(O)OP(=O)(O)O)[C@H](O)[C@@H]1O | inactive | –
